Assay outcomes as filed in PubChem BioAssay.
The list is not random: actives were taken first. Their share in the collection is about 7.5%.
NPC1 promoter act = activates the NPC1 promoter; Huh7 NPC1 promoter luciferase reporter, 24 h; Potency, µM (titrated, usually from 9.22 µM), most hits filed as activators; actives 2.4% (n = 320,000); AID 485313; note: nearly all actives have a fitted effect of over 60% in size
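Luminescence read-out of NPC1 promoter-driven luciferase in stably transfected Huh7 cells; compounds delivered in DMSO and left 24 h at 37C, 5% CO2, qHTS titration format.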
ELG1 genotoxic = induces genotoxicity in HEK293T cells with luciferase-tagged ELG1. HEK293T ELG1-luciferase reporter, luminescence, 16 h. Potency, µM (top dose mostly 46 µM), hits mostly activators. actives 1.3% (n = 330,000). AID 504466; note: nearly all actives have a fitted effect of over 60% in size
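HEK293T cells expressing luciferase-tagged ELG1 were treated with compound or DMSO for 16 hr at 37°C. Luciferase activity was then read after 30 min with ONE-Glo at room temperature; rising signal flags genetic stress.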
Rab9 prom act = activators of Rab9 promoter. Huh7 Rab9 promoter-luciferase reporter, luminescence, 24 h. Potency, µM (titrated, usually from 9.22 µM), usual class: activators. actives 2.8% (n = 320,000). AID 485297; note: nearly all actives have a fitted effect of over 60% in size
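Huh7 cells stably carrying a Rab9 promoter-luciferase reporter, 1500 cells per well in OP-MEM I with 10% FBS, treated with compound 24 hours at 37C. Luciferase activity read by luminescence after 10 minutes with Amplite reagent.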
FLuc counter = firefly luciferase modulation, counter-screen for miR-21 project. purified FLuc, Km substrates, luminescence inhibition. actives 6.9% (n = 360,000). Potency, µM (titrated, usually from 57.5 µM), actives largely listed as inhibitors. P08659; note: nearly all actives have a fitted effect of over 55% in size
Target sequence (P08659 whole entry, looked up): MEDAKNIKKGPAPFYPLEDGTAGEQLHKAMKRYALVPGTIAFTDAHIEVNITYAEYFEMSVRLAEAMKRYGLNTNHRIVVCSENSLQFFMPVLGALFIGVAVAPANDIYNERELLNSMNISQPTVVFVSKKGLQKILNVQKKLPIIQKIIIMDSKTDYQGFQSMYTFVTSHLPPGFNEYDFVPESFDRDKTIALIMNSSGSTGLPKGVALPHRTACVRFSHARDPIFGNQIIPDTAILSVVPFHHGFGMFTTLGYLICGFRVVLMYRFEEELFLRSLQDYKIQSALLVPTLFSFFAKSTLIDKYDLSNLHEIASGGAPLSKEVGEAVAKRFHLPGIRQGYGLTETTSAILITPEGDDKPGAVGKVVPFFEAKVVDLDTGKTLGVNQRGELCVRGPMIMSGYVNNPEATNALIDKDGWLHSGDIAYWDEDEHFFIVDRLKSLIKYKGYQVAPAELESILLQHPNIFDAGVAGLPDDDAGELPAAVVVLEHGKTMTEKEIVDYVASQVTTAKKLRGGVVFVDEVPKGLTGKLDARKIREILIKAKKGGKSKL
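Purified P. pyralis luciferase, 10 nM final, with Km-level 10 uM D-luciferin and 10 uM ATP in 50 mM Tris acetate pH 7.5, 10 mM Mg acetate, 0.01% Tween-20, 0.05% BSA; 6-point qHTS titration about 60 µM downward; luminescence read.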
Luc counter = Kinase-Glo luciferase inhibition (counter-screen) | actives 0.28% (n = 200,000) | Q27757 | AID 1379 | Kinase-Glo luciferase, ATP luminescence, 8 min | Potency, µM (titrated, usually from 38.3 µM), most hits filed as inhibitors; note: nearly all actives have a fitted effect of over 60% in size
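Inhibition of Kinase-Glo luciferase light generation was assessed at 10 uM ATP in pH 7.2 imidazole buffer, with luminescence measured after eight minutes at ambient temperature.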
SMN2 splice enh = increases expression of the SMN2 splice variant. HEK293 SMN2-luciferase splicing reporter, luminescence, 30-36 h. Potency, µM (highest dose often 46.1 µM), actives largely listed as activators. actives 2.8% (n = 210,000). AID 1458; note: nearly all actives have a fitted effect of over 55% in size
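qHTS luciferase splicing reporter: luminescence rises when SMN2 exon 7 is included in transfected HEK293 cells. Compound exposure lasted 30-36 h at 37C, with 4.5 mM final sodium butyrate as control, followed by a ONE-Glo read.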
Of the large screens only hits and unclear results are named; the others gave an inactive call; ! = a repeat was not active. Calls come from the whole dose curve; as a rule, active = well fitted curve in the direction sought with a large enough effect; inconclusive = small, poorly fitted or top-dose-only effect, or another doubt; inactive = no such curve, though single readings can be large; an effect the other way counts as inactive or inconclusive.

Cc1ccc(-c2cc3c(N=O)c4ccccc4c-3n[nH]2)cc1	ELG1 genotoxic inconclusive, Rab9 prom act inconclusive, FLuc counter 0.0953µM, Luc counter 10µM
Cc1ccc(NC(=O)c2cc3c(=O)oc4ccc(C)cc4c3s2)nc1	none (no result: Luc counter, SMN2 splice enh)
COc1ccccc1C(=O)Nc1cccc(-c2cn3ccsc3n2)c1	FLuc counter 4.3µM
Nc1cccc(-c2cn3ccsc3n2)c1	FLuc counter 21µM (no result: NPC1 promoter act, ELG1 genotoxic, Rab9 prom act, Luc counter, SMN2 splice enh)
CCN(CCn1cccn1)C(=O)CCc1nnc(C2(c3ccc(Cl)cc3)CCC2)o1	Rab9 prom act inconclusive, FLuc counter 17µM (no result: SMN2 splice enh)
CC(C)C[C@@H](/C=C/S(C)(=O)=O)NC(=O)[C@H](CC(C)C)NC(=O)[C@H](CC(C)C)NC(=O)OCc1ccccc1	none (no result: NPC1 promoter act, ELG1 genotoxic, Rab9 prom act, FLuc counter, Luc counter)
COc1cccc(NC(=O)CN(C)C(=O)CSc2nc(C)cc(C)n2)c1	none (no result: Luc counter, SMN2 splice enh)
O=S(=O)(c1ccc(F)cc1)N1CCN(c2nc(-c3ccc(F)cc3)cs2)CC1	none
COc1ccc(-c2noc(CCC(=O)O)n2)cc1	none
Cc1ccsc1/C=N/NC(=O)c1nnn(-c2nonc2N)c1C(C)C	FLuc counter 17µM (no result: Luc counter, SMN2 splice enh)
Oc1ccccc1-c1nnc(-c2ccc(C(F)(F)F)cc2)o1	ELG1 genotoxic inconclusive, FLuc counter inconclusive
O=C(CN1C(=O)NC2(CCCCCC2)C1=O)NCc1ccccc1Cl	none (no result: NPC1 promoter act, Rab9 prom act, FLuc counter, Luc counter, SMN2 splice enh)
CCN(CC)S(=O)(=O)c1ccc(NC(=O)[C@H](CCSC)N2Cc3ccccc3C2=O)cc1	none (no result: NPC1 promoter act, ELG1 genotoxic, Rab9 prom act, Luc counter)
CCCn1c2ccccc2c2cnn(CC(=O)NCc3cc(OC)ccc3OC)c(=O)c21	none (no result: NPC1 promoter act, ELG1 genotoxic, Rab9 prom act, Luc counter, SMN2 splice enh)
O=C(c1ccc(-c2ccc([N+](=O)[O-])cc2)o1)N1CCCCCCC1	NPC1 promoter act inconclusive, Rab9 prom act inconclusive, FLuc counter 11µM (no result: Luc counter, SMN2 splice enh)
CCOc1ncccc1C(=O)Nc1ccc(-c2cn3ccsc3n2)cc1	none
O=C(CSc1nc2ccccc2o1)NCc1ccc2c(c1)OCO2	ELG1 genotoxic 21µM, FLuc counter inconclusive, SMN2 splice enh inconclusive
COc1ccccc1Nc1cc(C(=O)NC2CCCC2)c2ccccc2n1	FLuc counter 12µM (no result: Luc counter)
Cc1cc(-n2nc3ccccc3n2)c(O)c([N+](=O)[O-])c1	none (no result: Luc counter, SMN2 splice enh)
Cc1ccc(Nc2nc(N)c([N+](=O)[O-])c(NCc3ccco3)n2)cc1C	NPC1 promoter act inconclusive, FLuc counter 24µM, SMN2 splice enh inconclusive
COc1ccc(/C=C/C=N/NC(=O)COc2ccc(OC)cc2)cc1	FLuc counter 4.78µM
COc1ccc(NC(=O)/C=C/c2ccccc2)cn1	NPC1 promoter act 3.5µM, ELG1 genotoxic inconclusive, Rab9 prom act 2.5µM, FLuc counter 8.5µM
COc1ccccc1C(=O)NC(=O)CSc1nc(C)cs1	FLuc counter 13µM (no result: Luc counter, SMN2 splice enh)
O=C(c1ccco1)N1CCN(c2ccc(F)cc2)CC1	none
O=C(O)CSc1ncnc2c1sc1nc(-c3ccccc3)c3c(c12)CCC3	FLuc counter 11µM (no result: Luc counter, SMN2 splice enh)
Cc1ccc(N2CCN(c3nc4ccc(C(=O)c5ccccc5)cc4n4cnnc34)CC2)c(C)c1	none (no result: NPC1 promoter act, ELG1 genotoxic, Rab9 prom act, Luc counter, SMN2 splice enh)
Cc1ccccc1NC(=O)CSc1nc2ccccc2o1	NPC1 promoter act inconclusive, ELG1 genotoxic 4.1µM, Rab9 prom act inconclusive
COc1ccc(-c2nc(SCC(=O)c3ccc(Br)cc3)n[nH]2)cc1	none (no result: NPC1 promoter act, ELG1 genotoxic, Rab9 prom act, Luc counter)
CCOc1nc(-c2ccccc2)ccc1-c1noc(-c2ccc(C)cc2)n1	none (no result: NPC1 promoter act, ELG1 genotoxic, Rab9 prom act, Luc counter)
Cc1ccc(Nc2nc3ccccc3n3cnnc23)cc1C	NPC1 promoter act 1.12µM, Rab9 prom act inconclusive, FLuc counter inconclusive (no result: Luc counter, SMN2 splice enh)
Cc1cccc(NC(=O)C2CCN(S(=O)(=O)c3ccc(F)cc3)CC2)c1C	none (no result: NPC1 promoter act, ELG1 genotoxic, Rab9 prom act, Luc counter)
Cc1cc(/C([O-])=C(/C(=S)Nc2ccc(F)cc2)[n+]2ccccc2)c(C)n1-c1ccc(F)cc1	FLuc counter inconclusive
CC(C)(C)c1ccc(NC(=O)Nc2ccc(OCC(=O)N3CCOCC3)cc2)cc1	NPC1 promoter act 3.2µM, ELG1 genotoxic inconclusive, Rab9 prom act 2.2µM, FLuc counter 0.48µM, SMN2 splice enh 16µM
COc1ccccc1C(=O)Nc1ccc2c(c1)CCCN2C(=O)c1cccs1	FLuc counter 17µM (no result: Luc counter, SMN2 splice enh)
CCCn1nnc(NC(=O)c2sc3ccccc3c2Cl)n1	NPC1 promoter act inconclusive, ELG1 genotoxic 9.2µM, Rab9 prom act 3.2µM, FLuc counter 27µM, SMN2 splice enh inconclusive
COc1ccc(/C=C(/NC(=O)c2ccccc2)C(=O)N2CCOCC2)cc1OC	none (no result: Luc counter, SMN2 splice enh)
c1ccc(NC2=Nc3ccccc3CS2)cc1	NPC1 promoter act 1.8µM, ELG1 genotoxic inconclusive, Rab9 prom act 3.2µM, FLuc counter 2.7µM, SMN2 splice enh 11µM
COc1ccc(-c2noc(-c3ccc(NC4CCCC4)c([N+](=O)[O-])c3)n2)cc1OC	FLuc counter 13.5µM (no result: NPC1 promoter act, ELG1 genotoxic, Rab9 prom act, Luc counter, SMN2 splice enh)
CCc1ccc(S(=O)(=O)Nc2ccc(O)c(C(=O)O)c2)cc1	none (no result: NPC1 promoter act, ELG1 genotoxic, Rab9 prom act, FLuc counter, SMN2 splice enh)
NC(=O)CN1CCN(S(=O)(=O)c2ccc(Br)cc2)CC1	none (no result: SMN2 splice enh)
